# In the library only some 10% were active in any assay of this set; here they are far more common.
# HPGD inh: HPGD (human) dehydrogenase inhibition; purified HPGD, NADH fluorescence kinetic, PGE2 substrate; Potency, µM, without a hit: at the top dose activity change, negative = inhibition, usual class: inhibitors; 150,000 tested, 4.3% active; also: potency is read from the fitted curve at half-maximal effect
#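 NADH formation kinetics: reaction with 30 uM PGE2 and 1 mM NAD+ (final), 20 nM enzyme, Tris-HCl pH 8 with Tween 20, after 15 min compound preincubation at room temperature. Fluorescence change, last versus first of five reads.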
# ALDH1A1 inh: ALDH1A1 (human) enzyme inhibition; P00352; Purified ALDH1A1, NADH fluorescence, propionaldehyde substrate; Potency, µM (top dose mostly 75.3 µM), for the others: at the top dose activity, negative = inhibition, usual class: inhibitors; 220,000 tested, 7.3% active; AID 1030;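 also: potency is read from the fitted curve at half-maximal effect; plate controls were no enzyme wells and a reference inhibitor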
# Target sequence (P00352 whole entry, looked up): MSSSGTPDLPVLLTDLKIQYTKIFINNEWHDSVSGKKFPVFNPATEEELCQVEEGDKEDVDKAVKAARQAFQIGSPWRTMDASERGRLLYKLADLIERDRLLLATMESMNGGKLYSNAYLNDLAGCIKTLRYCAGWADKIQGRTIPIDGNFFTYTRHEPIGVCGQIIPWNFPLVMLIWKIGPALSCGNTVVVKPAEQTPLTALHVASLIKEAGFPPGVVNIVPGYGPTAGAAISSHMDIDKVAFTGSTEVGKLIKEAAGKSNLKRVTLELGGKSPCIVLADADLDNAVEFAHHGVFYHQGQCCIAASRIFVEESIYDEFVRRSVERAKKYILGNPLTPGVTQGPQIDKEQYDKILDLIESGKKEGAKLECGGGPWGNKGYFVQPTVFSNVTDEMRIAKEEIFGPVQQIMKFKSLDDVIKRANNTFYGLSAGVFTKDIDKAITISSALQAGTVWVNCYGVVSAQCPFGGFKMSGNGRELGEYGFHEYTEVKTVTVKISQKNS
# LMNA splice mod: changes lamin A minigene splicing in HeLa cells | HeLa LMNA splicing GFP/RFP minigene ratio, 48 h | Potency, µM (titrated, usually from 46.1 µM), without a hit: top-dose ratio change, negative = inhibition, actives largely listed as inhibitors | 200,000 tested, 0.01% active; active = well fitted inhibition curve with a large enough effect in the signal ratio, with a control signal flat, not every such curve was filed as active; inconclusive = small, poorly fitted or top-dose-only effect, or effect the other way, or a change in a side signal; the % refers to the signal ratio; also: potency is read from the fitted curve at half-maximal effect
#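 S3 HeLa stable clones carrying a lamin A-EGFP splicing minigene plus DsRed2 were seeded at 600 cells/well in Opti-MEM with 2% FBS, pin-dosed and incubated 48 h at 37°C. Acumen cytometry (488 nm) gave the GFP/RFP total-intensity ratio.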
# PNC assembly inh: perinucleolar compartment assembly inhibition. 140,000 tested, 3.1% active. activity change (PNC), negative = inhibition, % at 10 µM. PC3M PTB-GFP, PNC prevalence imaging, 16 h; hits give low values;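 active = readout at or below -70, meaning at least 70% loss of cells showing the perinucleolar compartment, a nuclear body marking cancer cells; inconclusive = readout between -30 and a set limit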;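 also: plate controls were DMSO wells for no effect and camptothecin positive control wells for full effect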
#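 Compounds are pinned in duplicate onto adhered PC3M cells stably expressing GFP-tagged PTB and incubated 16 h at 37 C. Cells are then fixed, nuclei stained with Hoechst, and PNC-positive cells counted.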
# Luc counter: blocks Kinase-Glo luciferase, a counter-screen artifact | Q27757 | 200,000 tested, 0.28% active | Potency, µM (top dose mostly 38.3 µM), inactives show top-dose activity change, negative = inhibition, usual class: inhibitors | AID 1379 | Kinase-Glo luciferase, ATP luminescence, 8 min; active = well fitted inhibition curve with a large enough effect; inconclusive = small, poorly fitted or top-dose-only effect; also: potency is read from the fitted curve at half-maximal effect; nearly all actives have a fitted effect of over 60% in size
#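 Compounds were added to a substrate mix at pH 7.2 (50 mM imidazole, 10 uM ATP, within the enzyme's linear range), followed by Kinase-Glo detection reagent; luminescence was measured after 8 minutes at ambient temperature.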
# * hit, by the source's call; ? = inconclusive; . = not tested or not shown; [ ] = dose if it differs, or a comment. Unless noted, calls follow the shape of the dose curve; as a rule, active = well fitted inhibition curve with a large enough effect (not every such curve was filed as active); inconclusive = small, poorly fitted or top-dose-only effect, or another doubt; inactive = no such curve, though single readings can be large or run the other way. Unless noted, % is scaled to controls: 0 for no effect and ±100 for the full control effect.
SMILES,HPGD inh,ALDH1A1 inh,LMNA splice mod,PNC assembly inh,Luc counter
CCN(CC)S(=O)(=O)c1ccc(OC)c(-n2cnnn2)c1,.,7.9µM*,9%[46 µM],.,6%
Cc1ccc(NC(=O)C2CCCN(S(=O)(=O)c3cccs3)C2)cc1 (centres undefined),0%,-10%,2%,10,-2%
O=C(NC(=S)Nc1ccc(N2CCCCC2)cc1)c1ccco1,18µM*,?,2%,-25,-1%
Cn1c(-c2nc(-c3ccccc3)cs2)nc2ccccc21,?,?,.,.,0%
Cn1c(CCNC(=O)OC(C)(C)C)n[nH]c1=S,-7%,-13%,1%,-11,5%
O=C(Nc1ccc(S(=O)(=O)N2CCCc3ccccc32)cc1)C1CCCO1 (centres undefined),-20%,-8%,-17%,1,-2%
C/C(=N/NC(=O)c1cc(O)c(O)c(O)c1)c1ccc([N+](=O)[O-])cc1,.,25µM*,.,.,1%
Cc1ccc(OCC(=O)NCC2CCCO2)c(C)c1 (centres undefined),.,1%,18%[46 µM],.,-3%
Cc1nn(-c2ccccc2)c(C)c1/C=N/n1c(-c2ccncc2)n[nH]c1=S,.,22µM*,?,.,-3%
CC(C)NC(=O)Nc1cccs1,-15%,-2%,-15%,-100*,4%
COC(=O)c1ccccc1NC(=O)CNc1cc(OC)c(OC)cc1C,-15%,10µM*,?,?,1%
Cc1ccc(CNC(=O)CN2C(=O)CCc3cc(S(=O)(=O)N4CCCCC4)ccc32)cc1,.,.,4%[46 µM],.,.
COc1cccc(CNC(=O)c2cc(S(=O)(=O)N3CCCCCC3)cn2C)c1,.,.,-30%[46 µM],.,.
CCOc1ccc(-c2nc(CSc3nnc(N)s3)cs2)cc1OC,-14%,-11%,-21%,-101*,-3%
C/C(=N\NC(=O)c1ccc([N+](=O)[O-])cc1)c1c(O)cc(C)oc1=O,.,?,.,.,7%
Fc1ccc(-c2nc3ccncc3[nH]2)cc1,-14%,?,7%,35,?
COC(=O)c1c(NC(=O)Cn2cnc([N+](=O)[O-])n2)sc2c1CCC(C)C2 (centres undefined),11µM*,-8%,-3%,?,-4%
Cc1ccc(C2CC(=O)Oc3ccc(O)cc32)cc1 (centres undefined),?,32µM*,.,.,1%[39.9 µM]
COCCCNC(=O)Cn1c(=O)nc(-c2ccccc2)c2ccccc21,.,.,0%[46 µM],.,.
COc1cccc([C@@H]2Oc3ccc(Br)cc3C[C@H]2O)c1,-27%,6%,.,.,1%
CCCCNC(=O)/C(C#N)=C/c1ccc2c(c1)OCCO2,?,6.3µM*,-10%,2,-1%
O=C(CSc1nc2ccccc2s1)NCc1ccc2c(c1)OCO2,32µM*,14µM*,-18%,7,-1%
CN1CCN(S(=O)(=O)c2ccc3c4c(cccc24)C(=O)N3)CC1,?,?,-5%,-91*,4%
COc1cccc(C2(O)CCN(C(=O)C3CC3)CC2)c1,-12%,22µM*,15%,13,1%
COC(=O)N1CCC2(CCN(Cc3ccc(C#N)cc3)CC2)CC1,-16%,?,.,.,-13%
SMILES,HPGD inh,ALDH1A1 inh,LMNA splice mod,PNC assembly inh,Luc counter
COc1cc2c(C(=O)Nc3ccc4c(c3)OCO4)cn(CC(C)C)c(=O)c2cc1OC,-3%,?,5%,-14,0%
COc1ccc(CC(=O)Nc2cccc(C(=O)Nc3ccccc3C(=O)O)c2)cc1OC,?,?,-12%,?,-2%
CCCn1c(C)nc2c(NCc3ccccc3)nc(C)nc21,-11%,-5%,.,.,-7%
O=C1CC(c2ccsc2)Sc2ccccc2N1 (centres undefined),.,-13%,.,.,.
O=C1N=C(N2CCN(c3cccc4ccccc34)CC2)S/C1=C/c1cccs1,-6%,-4%,-1%,47,3%
CN(CCOc1ccc(-c2ccn(S(=O)(=O)c3cccc4ccccc34)n2)cc1)c1ccccn1,-14%,10%,-20%,-89*,2%
O=C(NCC1CCCO1)c1ccc2c(c1)C(=O)N(C1CCCCC1)C2=O (centres undefined),-11%,8.9µM*,-5%,48,1%
CCN(CC)C(=O)C1CCCN(c2ccc([N+](=O)[O-])cc2/C=N/NC(=O)c2ccccc2)C1 (centres undefined),-11%,28µM*,1%,7,1%
CC(=O)N1CCCc2cc(S(=O)(=O)N3CCC(C(=O)Nc4cccc(Cl)c4C)CC3)ccc21,.,.,-10%[46 µM],.,.
CCc1ccccc1NC(=O)N1CC(C)Sc2ccccc21 (centres undefined),.,.,-7%[46 µM],.,.
CC(=O)N1CCN(CC(=O)Nc2cccc(S(=O)(=O)N3CCCCCC3)c2)CC1,.,-5%,?,.,2%
COc1ccc(NC(=O)C2CCC(N3C(=O)C4C5C=CC(C5)C4C3=O)CC2)cc1 (centres undefined),-2%,7.9µM*,-11%,10,3%
Cc1cc(C)n(CCc2nc(-c3ccco3)cs2)n1,?,7.1µM*,6%,42,-3%
CCOC(=O)N1CCN(c2c(NCc3cccs3)c(=O)c2=O)CC1,28µM*,?,-25%,7,0%
O=C(COc1ccccc1)NNC(=S)NC(=O)c1ccc(Cl)cc1Cl,35µM*,7.9µM*,?,-24,1%
CCC(=O)N1CCCc2cc(S(=O)(=O)N3CCC(C(=O)Nc4ccc(C#N)cc4)CC3)ccc21,.,.,-4%[46 µM],.,.
Nc1ncnc2c1ncn2[C@@H]1O[C@H](COP(=O)(O)OP(=O)(O)O)[C@@H](O)[C@H]1O,-4%,1%,.,.,5µM*
O=C(NC1CCCCC1)c1ccc(S(=O)(=O)c2ccccc2Cl)c([N+](=O)[O-])c1,-9%,-8%,?,-28,-1%
Cc1ccc(/C(C#N)=C\c2ccc(N3CCOCC3)o2)cc1,?,10µM*,?,-26,-1%
O=c1c2c(-c3cccs3)csc2ncn1-c1ccccc1,-11%,?,-7%,?,1%
CC1CCCC(NC(=O)CSc2nnc(N)s2)C1C (centres undefined),28µM*,?,7%,2,-1%
CCc1ccc(CN2CCN(C(=O)c3cccc(OC)c3OC)CC2)cc1,-11%,?,?,-100*,1%
O=C(O)c1ccncc1.O=C(O)c1ccncc1.[Cl][Pt]([Cl])([Cl])[Cl],4µM*,2.2µM*,.,.,-8%[7.66 µM]

# Compound activity deposited in PubChem by National Center for Advancing Translational Sciences (NCATS).
